Bioassay records from PubChem BioAssay.
ELG1 repair inh – ELG1-dependent DNA repair inhibition. HEK293T ELG1-luciferase reporter, luminescence, 16 h; DNA damage induced by 5-fluorouridine. Potency, µM (doses to about 46.1 µM), for inactives: at the highest dose activity change, negative = inhibition, most hits filed as inhibitors. actives 2.3% (n = 330,000); note: % is set by controls: 0 for no effect and ±100 for the full control effect; nearly all actives have a fitted effect of over 55% in size
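Step one: seed 2,000 cells per well. Step two: pin-transfer compound or DMSO alongside 5-fluorouridine. Step three: incubate 16 hr, 37 °C, 5% CO2. Step four: add ONE-Glo, wait 30 min, read luminescence.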
NPC1 prom act – activators of NPC1 promoter; Huh7 NPC1 promoter luciferase reporter, 24 h; Potency, µM (top dose mostly 9.22 µM), inactives show at the top dose activation, usual class: activators; actives 2.4% (n = 320,000); note: % of control where 0% means no effect; nearly all actives have a fitted effect of over 60% in size
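Stably transfected Huh7 (NPC1 promoter→luciferase), 1500 cells/well in Opti-MEM + 10% FBS, 2 h settle, then compound 24 h at 37 °C. Luminescence after 10 min with Amplite reagent.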
ELG1 genotox – inducers of genotoxicity in HEK293T ELG1-luciferase cells; HEK293T ELG1-luciferase reporter, luminescence, 16 h; actives 1.3% (n = 330,000); Potency, µM (series often up to 46 µM), inactives show at the highest dose activity change, positive = activation, usual class: activators; AID 504466; note: % of control where 0% means no effect; nearly all actives have a fitted effect of over 60% in size
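16 hr compound incubation (37 °C, 5% CO2) of HEK293T cells carrying luciferase-tagged ELG1; luciferase then measured by ONE-Glo luminescence after 30 min at RT.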
FLuc counter – counter-screen for miR-21 project: firefly luciferase inhibitors or activators; P08659; purified FLuc, Km substrates, luminescence inhibition; Potency, µM (top dose mostly 57.5 µM), without a hit: top-dose activity change, negative = inhibition, usual class: inhibitors; actives 6.9% (n = 360,000);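 note: plate controls were vehicle for no effect and reference inhibitor for full effect; nearly all actives have a fitted effect of over 55% in size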
Target sequence (P08659 whole entry, looked up): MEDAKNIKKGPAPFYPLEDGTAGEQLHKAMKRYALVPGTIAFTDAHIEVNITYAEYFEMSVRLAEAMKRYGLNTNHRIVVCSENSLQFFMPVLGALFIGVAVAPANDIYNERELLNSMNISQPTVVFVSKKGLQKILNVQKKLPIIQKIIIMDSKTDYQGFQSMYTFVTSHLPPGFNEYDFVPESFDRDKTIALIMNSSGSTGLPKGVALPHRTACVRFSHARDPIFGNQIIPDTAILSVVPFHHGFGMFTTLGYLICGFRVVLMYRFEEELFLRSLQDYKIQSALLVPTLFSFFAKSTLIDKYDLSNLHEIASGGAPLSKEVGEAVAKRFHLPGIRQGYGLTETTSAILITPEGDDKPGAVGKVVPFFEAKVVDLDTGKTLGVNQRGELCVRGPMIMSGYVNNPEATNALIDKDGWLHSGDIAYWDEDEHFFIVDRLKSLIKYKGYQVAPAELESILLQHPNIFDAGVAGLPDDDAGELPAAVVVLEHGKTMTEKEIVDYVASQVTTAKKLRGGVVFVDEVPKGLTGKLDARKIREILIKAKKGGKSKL
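Purified P. pyralis luciferase (10nM final) with 10uM D-luciferin and 10uM ATP (Km levels) in 50mM Tris acetate pH 7.5, 10mM Mg acetate, 0.01% Tween-20, 0.05% BSA; qHTS 6-point titration, ~60 µM downward; luminescence read.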
Rab9 promoter act – activators of Rab9 promoter; actives 2.8% (n = 320,000); Potency, µM (series often up to 9.22 µM), for inactives: at the highest dose activation, negative = inhibition, most hits filed as activators; Huh7 Rab9 promoter-luciferase reporter, luminescence, 24 h; AID 485297; note: % of control where 0% means no effect; nearly all actives have a fitted effect of over 60% in size
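Rab9 promoter-driven luciferase in stably transfected Huh7 cells; 1500 cells/well rested 2 h, exposed to compound in DMSO for 24 h at 37 °C, 5% CO2. Luminescence read 10 min after adding luciferase reagent at ambient temperature.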
SMN2 splice enh – increases expression of the SMN2 splice variant; HEK293 SMN2-luciferase splicing reporter, luminescence, 30-36 h; Potency, µM (series often up to 46.1 µM), for the others: top-dose activity change, positive = activation, most hits filed as activators; actives 2.8% (n = 210,000); AID 1458; note: % of control where 0% means no effect; nearly all actives have a fitted effect of over 55% in size
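HEK293 cells carry an SMN2 […]–luciferase reporter in which exon 7 inclusion puts luciferase in frame. Cells were plated 10-12 h before compound addition, then incubated 30-36 h at 37C. ONE-Glo luminescence was read; sodium butyrate at 4.5 mM final served as control.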
An asterisk follows results filed as active; ? = inconclusive; nt = no result shown; [ ] = dose if it differs, or a comment. Hits are enriched below; roughly 9.4% of the tested compounds scored in any of these assays. Calls come from the whole dose curve; as a rule, active = well fitted curve in the direction sought with a large enough effect; inconclusive = small, poorly fitted or top-dose-only effect, or another doubt; inactive = no such curve, though single readings can be large; an effect the other way counts as inactive or inconclusive. Potency is the fitted concentration of half-maximal effect.

SMILES | ELG1 repair inh | NPC1 prom act | ELG1 genotox | FLuc counter | Rab9 promoter act | SMN2 splice enh
CCN(Cc1ccncc1)C(=O)c1cc(COc2ccc(F)cc2Cl)on1 | -29% | 2% | -4% | 0% | 11% | nt
COc1ccc(N2CCN(C(=O)CN(c3ccccc3)S(=O)(=O)c3ccc(OC)cc3)CC2)cc1 | ? | 11% | -20% | 3% | -4% | -18%
Clc1ccc(CN=C2Nc3ccccc3CS2)cc1 | ? | 3.2µM* | ? | 6µM* | 2.2µM* | 13µM*
N/C(=N\N=C\c1cccc(O)c1)c1nonc1N | ? | ? | ? | 1.9µM* | ? | 18%
Cc1ccccc1NC(=O)Cn1c(=O)oc2cc(Br)ccc21 | nt | nt | nt | -2% | nt | nt
Cc1ccc(C(=O)O/N=C2\CCS(=O)(=O)c3sccc32)cc1 | 2% | 1% | -2% | 0.48µM* | 4% | 7%
O=C(Nc1ccc2c(c1)OCO2)c1cc(-c2ccc(O)cc2)on1 | ? | 3.5µM* | ? | ? | ? | nt
Cc1ccc(C(=O)/C=C/c2ccccc2[N+](=O)[O-])cc1 | ? | 20% | ? | 8.5µM* | ? | 21%
CCc1ccc(C2N=C(N)Nc3nc4ccccc4n32)cc1 (configuration not stated) | nt | nt | nt | -2% | nt | -15%
O=C(COc1cccc(NC(=O)c2cccc([N+](=O)[O-])c2)c1)c1ccc(F)cc1 | ? | -2% | -14% | ? | 0% | -70%
CCCN1CCc2c(sc(NC(=O)c3ccc(S(=O)(=O)N(C)c4ccccc4)cc3)c2C(=O)NC)C1 | 23µM* | -1% | -18% | 0% | -6% | nt
COc1ccc(NC(=O)Nc2ccc3c(c2)C(=O)N([C@H](C)CO)C[C@H](C)[C@@H](CN(C)S(=O)(=O)c2ccc(F)cc2)O3)cc1 | -24% | nt | -1% | nt | nt | nt
CC(=O)Nc1ccc2[nH]c(C)cc(=O)c2c1 | 17% | -3% | -1% | 4% | -3% | 2%
Cc1ccc(-n2nc(C(=O)N3CCCCC3)c(=O)n(C)c2=O)cc1 | nt | nt | nt | 1% | nt | nt
CN(C)CCN(C(=O)c1ccco1)c1nc2cc3c(cc2s1)OCCO3 | ? | 18% | 18µM* | -12% | 18% | nt
CC1Cc2cc(-c3csc(N)n3)ccc2O1 (configuration not stated) | ? | ? | ? | 9.5µM* | 1.3µM* | nt
Cc1ccc(-n2nc3c(N4CCC(C(=O)NCCc5ccccc5)CC4)nnc(C)c3c2C)cc1 | nt | nt | nt | -5% | nt | nt
COc1ccc2cc(C3CC(c4ccco4)=NN3S(=O)(=O)c3ccccc3)c(Cl)nc2c1 (configuration not stated) | -23% | 0% | -5% | 4% | -11% | 9%
CCOc1ccc(C(=O)NCC(=O)OCC(=O)Nc2ccccc2OC)cc1 | 11% | 0% | 2% | 24µM* | -3% | -2%
COC1=C(Nc2ccccc2)C(=O)c2ccccc2C1=O | 1% | 1% | -1% | ? | 0% | -64%
CCc1nc(-c2ccc(OC)c(OC)c2)cc2cc(OC)c(OC)cc12 | 26µM* | -6% | 3% | -15% | -3% | 7%
Cc1cc(NC(=O)Nc2ccccc2Cl)no1 | ? | 19% | 7% | 15µM* | 28% | nt
Cc1cc(C(=O)NNC(=S)NC2CCCCC2)cs1 | ? | ? | 11% | 2% | 1.3µM* | nt
C=CCn1c(C)cc(-c2csc(NCC)n2)c1C | ? | 23% | -8% | 15µM* | -4% | nt
Cc1csc(NC(=O)c2ccco2)n1 | -2% | 1% | -1% | -2% | 3% | -7%
SMILES | ELG1 repair inh | NPC1 prom act | ELG1 genotox | FLuc counter | Rab9 promoter act | SMN2 splice enh
COc1ccc(C(=O)Nc2cccc(NC(=O)c3cccs3)c2)cc1OC | 15µM* | 5% | -6% | 11µM* | 8% | nt
O=C(CNC(=O)c1ccc(Cl)cc1Cl)NCC1CCCO1 (configuration not stated) | ? | 11% | 2% | 24µM* | 12% | nt
COc1ccc(Nc2oc(-c3cccs3)nc2C#N)cc1 | ? | ? | ? | 4.8µM* | 3.2µM* | ?
Cc1ccc(N=Cc2c(C)[nH]n(-c3nc4ccccc4[nH]3)c2=O)cc1 | 27% | ? | 2% | 6.7µM* | ? | -8%
COc1ccc(OCCCC(=O)Nc2ccc3c(c2)OCCO3)cc1 | ? | -3% | 0% | -18% | -5% | ?
CC1=C(C#N)C(=O)NC(=O)/C1=C/c1ccc(-c2ccc(S(N)(=O)=O)cc2)o1 | 3% | 2% | -2% | ? | -3% | 4%
Cc1ccccc1Cn1cc(NC(=O)c2cc(C3CC3)on2)cn1 | ? | ? | -11% | 19µM* | ? | nt
CCOc1cc(CNC2CCCC2)ccc1OCc1ccccc1Cl | 0% | 0% | -4% | 0% | -7% | -42%
COc1cc(/C=C(\C#N)C(=O)Nc2ccc(C)cc2)ccc1OCc1cc(=O)n2nc(C)sc2n1 | nt | nt | nt | -6% | nt | 0%
CN(C)S(=O)(=O)c1cccc(NC(=O)COC(=O)CCSc2ccc(Cl)cc2)c1 | 24% | -2% | 1% | 21µM* | 2% | -4%
O=C(Nc1ncccc1Cl)C1COc2ccccc2O1 (configuration not stated) | ? | -2% | ? | 17µM* | 9% | -15%
CCS(=O)(=O)c1ccc2oc(Nc3cccc(OC)c3)nc2c1 | ? | 10% | 7% | 17µM* | ? | 17%
O=C(c1ccccc1)N1CCN(c2ncnc3c(-c4ccccc4)nsc23)CC1 | ? | -4% | -11% | 4% | -5% | nt
CC(C)c1nc(SCC(=O)N2CC(=O)Nc3ccccc32)c2ccccc2n1 | -9% | -8% | -10% | 4% | -14% | -37%
COc1ccc(C2C(C(=O)Nc3ccccc3)=C(C)Nc3c(C(=O)Nc4ccccc4)cnn32)cc1 (configuration not stated) | nt | nt | nt | -6% | nt | nt
COc1ccc(-c2cc3nc4n(c(=O)c3s2)CCCCC4)cc1 | ? | 0.63µM* | 2.6µM* | 1.3µM* | 0.71µM* | nt
CCC(=O)N1CCN(c2nc(-c3ccc(Cl)cc3)cs2)CC1 | 2% | 2% | 4% | 27µM* | 1% | -42%
CN(C)c1ccc(-c2nc(NC3CCNCC3)c3ccccc3n2)cc1 | nt | nt | nt | nt | nt | -19%
COc1ccc(-c2cn[nH]c2-c2ccc(OCc3ccc(F)cc3)cc2O)cc1OC | ? | -4% | 4% | -6% | -7% | nt
COc1cccc(C(=O)Nc2cccc(-c3ccc4nncn4n3)c2)c1OC | ? | -2% | 3% | ? | -6% | -14%
COc1ccc(/C=C/C(=O)NC(=S)NNC(=O)Cc2cccs2)cc1 | ? | 12% | ? | -12% | 24% | 13µM*
COc1ccc(C(=O)Nc2ccc(Cl)cn2)cc1Cl | ? | 2.5µM* | ? | 11µM* | 3.5µM* | ?
Cc1cc2oc(C(=O)Nc3nonc3C)c(C)c2cc1Cl | ? | ? | ? | -6% | 3.5µM* | nt
